Bioassay records deposited in PubChem BioAssay by Broad Institute.
Only a selection was taken, and hits are over-represented in it overall.
miR122 inh: activators of miR-122 sensor in Huh7 cells; Huh7 psiCHECK-miR122 Renilla luciferase sensor, 48 h; activation, % at 12.5 µM; 340,000 compounds, 0.14% hits; AID 623901;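 active means mean activation of 30% or more, with every replicate also reaching 30%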;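 further: 0% = median of neutral control wells and 100% = median of positive control wells; higher luciferase signal means stronger suppression of miR-122 activity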
* marks the source's active call; other numbers are inactive results.

SMILES	miR122 inh
C[C@H]1CN([C@@H](C)CO)C(=O)c2cccc(NC(=O)C3CCCCC3)c2O[C@H]1CN(C)Cc1ccc(C(=O)Nc2ccccc2N)cc1	-11
COc1ccc(OC)c(-c2csc(NC(=O)Cc3ccccc3F)n2)c1	-117
C[C@H](CO)N1C[C@H](C)[C@H](CN(C)S(=O)(=O)c2ccccc2F)Oc2ncc(/C=C/c3ccccc3)cc2C1=O	3
COc1ccc(CN2CCc3c([nH]c4ccccc34)C2)c(OC)c1C	42*
C/C(=N/NS(=O)(=O)c1ccc(F)cc1)c1ccc(NC(=O)c2ccc(C)o2)cc1	-132
CCC(=O)Nc1ccc2c(c1)OC[C@H](C)N(C(=O)CN1CCOCC1)C[C@H](C)[C@@H](OC)CN(C)C2=O	0
COc1ccc(C(=O)Nc2nc3c(s2)CCCC3)cc1S(=O)(=O)N1CCCc2ccccc21	-115
NC(=O)C1CCN(C2=C(Cl)C(=O)c3ccccc3C2=O)CC1	70*
COCC#Cc1ccc2c(c1)O[C@@H](CN(C)Cc1cncnc1)[C@@H](C)CN([C@H](C)CO)S2(=O)=O	0
COc1ccccc1-c1cnc2c(c1)C(=O)N([C@H](C)CO)C[C@H](C)[C@@H](CN(C)Cc1ccccc1)O2	-5
CO[C@@H]1CN(C)C(=O)c2cc(NC(C)=O)ccc2OC[C@H](C)N(C(=O)c2ccccc2)C[C@@H]1C	-1
C[C@H](CO)N1C[C@H](C)[C@@H](CN(C)S(C)(=O)=O)Oc2cc(Br)ccc2S1(=O)=O	3
Cc1cc(C)c(S(=O)(=O)NCCn2ccc3ccccc32)c(C)c1	-126
C[C@H]1CN([C@@H](C)CO)S(=O)(=O)c2ccc(C#CCC3CCCC3)cc2O[C@H]1CN(C)C(=O)CC1CC1	2
Cc1cccc(NS(=O)(=O)c2ccc(C3CCCCC3)cc2)c1	-91
CO[C@@H]1CN(C)C(=O)c2cc(NC(C)=O)ccc2OC[C@H](C)N(C(=O)CN(C)C)C[C@H]1C	-2
COc1cc(S(=O)(=O)N2CCOCC2)ccc1NC(=O)CSc1n[nH]c(=O)[nH]c1=O	-144
CCOC(=O)c1ccc(-n2ccnc2)c(NC(=O)c2cccc(Br)c2)c1	-128
CC(=O)Nc1ccc(C(=O)Nc2ccc(S(=O)(=O)NCC3CCCO3)cc2)cc1 (stereo not given)	-97
CCCC#Cc1cnc2c(c1)C(=O)N([C@H](C)CO)C[C@H](C)[C@@H](CN(C)Cc1cccnc1)O2	2
COc1cccc(C#Cc2ccc3c(c2)O[C@@H](CN(C)C(=O)CN2CCOCC2)[C@H](C)CN([C@@H](C)CO)S3(=O)=O)c1	5
CC(NC(=O)CNC(=S)N(Cc1cccs1)C1CCCC1)c1ccccc1 (stereo not given)	-108
C[C@H]1CN([C@@H](C)CO)C(=O)c2cc(-c3cccc(F)c3)cnc2O[C@H]1CN(C)C(=O)Nc1ccccc1F	2
Oc1ccc(-c2nc(-c3ccc(O)c(O)c3)cs2)cc1	30*
C[C@@H]1CN([C@H](C)CO)S(=O)(=O)c2ccc(-c3ccc(C#N)cc3)cc2O[C@@H]1CN(C)C(=O)Nc1cc(F)ccc1F	-12
SMILES	miR122 inh
C[C@H]1CN([C@@H](C)CO)S(=O)(=O)c2ccc(-c3ccc(C(=O)N(C)C)cc3)cc2O[C@@H]1CN(C)C	2
CCO/C=C1\N=C(c2ccc(F)cc2)OC1=O	60*
C/C=C/c1cnc2c(c1)C(=O)N([C@@H](C)CO)C[C@H](C)[C@H](CN(C)C(=O)Nc1ccccc1F)O2	2
CCC(=O)Nc1ccc(S(=O)(=O)NCCc2ccccc2)cc1	-111
CO[C@H]1CN(C)C(=O)c2cc(NC(=O)c3nc4ccccc4s3)ccc2OC[C@H](C)N(Cc2ccncc2)C[C@@H]1C	3
C[C@@H]1CN([C@@H](C)CO)S(=O)(=O)c2ccc(C#Cc3ccccc3)cc2O[C@H]1CN(C)C(=O)Nc1ccc2c(c1)OCO2	-9
N[C@@H](Cc1cc(I)c(Oc2ccc(O)c(I)c2)c(I)c1)C(=O)O	-93
Cc1ccc(NS(=O)(=O)c2cc(C(=O)N3CCN(C)CC3)ccc2C)cc1C	-95
C[C@H](CO)N1C[C@H](C)[C@H](CN(C)Cc2ccc(C(=O)Nc3ccccc3N)cc2)Oc2ccc(NS(=O)(=O)c3ccc(F)cc3)cc2CC1=O	-162
Cc1ccc(NC(=O)c2nc(C)n(-c3ccc([N+](=O)[O-])cc3)n2)cc1	43*
COc1ccc(C#Cc2ccc([C@@H]3[C@@H](CO)N4CCCCN(C(=O)Nc5ccccc5)C[C@H]34)cc2)cc1	34*
C[C@@H]1CN([C@H](C)CO)S(=O)(=O)c2ccc(-c3cncnc3)cc2O[C@@H]1CN(C)Cc1cncnc1	-6
C[C@@H]1CN([C@@H](C)CO)S(=O)(=O)c2ccc(C#C[C@@H](C)O)cc2O[C@H]1CN(C)Cc1ccc(-c2ccccc2)cc1	41*
COc1cccc(N2CC(O)=C(c3nc4ccccc4s3)C2=N)c1	-92
COc1cccc(S(=O)(=O)N(C)C[C@@H]2Oc3ncc(C#CCC(C)C)cc3C(=O)N([C@@H](C)CO)C[C@H]2C)c1	4
COc1cccc(-c2ccc3c(c2)O[C@@H](CN(C)C(C)=O)[C@@H](C)CN([C@@H](C)CO)S3(=O)=O)c1	-3
Cc1cccc(OCCCC(=O)Nc2ccc(Cl)c(S(=O)(=O)N3CCOCC3)c2)c1	-98
C[C@@H]1CN([C@H](C)CO)C(=O)c2cc(C#Cc3ccc(F)cc3)cnc2O[C@H]1CN(C)C(=O)c1ccccc1F	2
CCn1c(Cl)c(C=O)s/c1=N\S(=O)(=O)c1ccccc1	72*
COc1ccccc1-c1cnc2c(c1)C(=O)N([C@@H](C)CO)C[C@H](C)[C@@H](CN(C)Cc1ccccc1)O2	3
CCCNC(=O)Nc1ccc2c(c1)OC[C@H](C)NC[C@@H](C)[C@@H](OC)CN(C)C2=O	-2
COc1ccc(NS(=O)(=O)c2cc(NC(=O)c3ccc(Cl)cc3)ccc2N2CCOCC2)cc1	-102
CCCNC(=O)N(C)C[C@H]1Oc2ncc(-c3ccc(C(=O)N(C)C)cc3)cc2C(=O)N([C@@H](C)CO)C[C@H]1C	-1
CNC[C@H]1Oc2cc(C#C[C@@H](C)O)ccc2S(=O)(=O)N([C@@H](C)CO)C[C@@H]1C	4
COc1ccc(-c2oc3ncnc(NCCCN4CCOCC4)c3c2-c2ccc(OC)cc2)cc1	38*
C[C@@H]1CCCCO[C@@H](CN(C)CC2CCCCC2)[C@H](C)CN([C@@H](C)CO)C(=O)c2cc(NC(=O)Nc3cccc4ccccc34)ccc2O1	31*
C[C@H](CO)N1C[C@H](C)[C@H](CN(C)S(=O)(=O)c2cccc(F)c2)Oc2ncc(C#CC3(O)CCCC3)cc2C1=O	7
C[C@H]1CN([C@@H](C)CO)S(=O)(=O)c2ccc(-c3ccc(C(=O)N(C)C)cc3)cc2O[C@H]1CN(C)C(=O)C1CCC1	43*
COc1ccc(OC)c(Nc2cc(C)nc3ccc(C)cc23)c1	32*
CO[C@@H]1CN(C)C(=O)c2cc(NC(=O)NC(C)C)ccc2OC[C@H](C)N(C(=O)NC(C)C)C[C@@H]1C	-3
